Outcome data for 21 compounds are collected here from PubChem BioAssay AID837 (The Scripps Research Institute Molecular Screening Center, 2007).

The source made the active and inactive calls.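 Rule for the calls: active = relative FRET score above 0.01, or acceptor fluorescence over 30% below the sample-well median; inactive = the rest.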

The target of the test is Protein Rev (Human immunodeficiency virus type 1 group M subtype B (isolate WMJ22)) (UniProt P05866). As to the kind of experiment: disruptors of Rev peptide-RRE RNA complex – biochemical, FRET, acceptor and relative FRET calls, confirmation (AID 837).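 Note: relative FRET combines rise in Cy5 acceptor with fall in fluorescein donor.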 As to conditions: Fl-Rev peptide / Cy5-RRE RNA FRET, 1536-well; at 8 µM.
Protein Rev (Human immunodeficiency virus type 1 group M subtype B (isolate WMJ22)), sequence (P05866 whole entry, looked up): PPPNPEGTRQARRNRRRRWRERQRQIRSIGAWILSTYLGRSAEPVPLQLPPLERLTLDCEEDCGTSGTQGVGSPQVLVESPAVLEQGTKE
Turning to `c1ccc(COc2ccc(OCCCCN3CCCCC3)cc2)cc1`, the result was inactive. The entry for `COC(=O)c1c(C(=O)OC)n(CCCN)c2ccc(C)cc12` is “active”; for `CN=C1c2c(-c3ccccc3)c3cc(OC)ccc3n2CCN1C` it is “inactive”; for `COc1ccccc1Nc1nc(N)nc(CN(C)C2CCCCC2)n1` it is “inactive”. The value for `CC(NCc1ccc(N(C)C)cc1)C1CC2CCC1C2` (stereo unspecified) was “active”; that for `Cc1ccc(Nc2nc(N)nc(CSc3nnnn3-c3ccccc3)n2)cc1` was “inactive”. For the compound `O=C(NCCCO)Nc1ccc2nc(-c3ccco3)c(-c3ccco3)nc2c1`, the compound was classed as inactive.

For the compound `CC1CC(c2ccccc2)n2nc(NC(=O)c3cccs3)nc2N1` (stereo unspecified), the compound was classed as inactive. The entry for `C=CCn1c(=O)c(C(=O)NCCNCC)c(O)c2ccccc21` is “inactive”; for `CCN1C2=NCCCN2c2cc(C)c(C)cc21` it is “inactive”. As to `COc1cccc(Nc2nc(NCC3CCCO3)c3ccccc3n2)c1` (stereo unspecified), the compound was called inactive.

Turning to `Cc1cc(C)cc(NC2=NC3(CCCCC3)N=C(N)N2)c1`, the compound was called inactive. The value for `COc1ccc(CN(C)C2CCCCC2)c(C)c1C` was “inactive”; that for `CN(C)CCCNC(=O)c1ccc(-c2nc(-c3ccc(Cl)cc3)cs2)cc1` was “inactive”. `CC[n+]1c(/C=C/Nc2ccccc2)oc2ccccc21`: the outcome was “active; fluoresces like the donor”. As to `O=c1cc(-c2ccco2)oc2c1ccc1ccccc12`, the result was inactive. The entry for `COn1cnnc1-c1ccccc1` is “inactive”; for `Cc1c(Cl)cccc1Nc1nc(N)nc(CN2CCCCCC2)n1` it is “inactive”. `C[n+]1c2n(c3ccccc31)N=C(c1ccc(Cl)cc1)CS2`: the compound was called active. The value for `Cc1nc(NC(=O)c2ccc(Br)o2)sc1C` was “inactive”; that for `CCN(CC)CC(O)COCCC12CC3CC(CC(C3)C1)C2` (stereo unspecified) was “inactive”.
